SENP6 block – SENP6 protease inhibitors, primary screen, biochemical, luminescence, uHTS | Recombinant SENP6 catalytic domain, aminoluciferin luminescence | Sentrin-specific protease 6 (Homo sapiens), Q9GZR1 | 330,000 tested, 1.8% active | inhibition, % at 10 µM;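 active means inhibition above about 50% at the single tested dose, limit read from the data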;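 further: plate controls were DMSO wells with enzyme for no effect and DMSO wells lacking enzyme for full effect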
SENP8 block-1 – SENP8 protease inhibitors, primary screen, biochemical, luminescence; inhibition, % at 10 µM; Sentrin-specific protease 8 (Homo sapiens), Q96LD8; AID 2540, 2010; purified SENP8, Z-RLRGG-aminoluciferin cleavage; 330,000 tested, 1.2% active; in the data active means inhibition above about 50%
Target sequence (Q96LD8 whole entry, looked up): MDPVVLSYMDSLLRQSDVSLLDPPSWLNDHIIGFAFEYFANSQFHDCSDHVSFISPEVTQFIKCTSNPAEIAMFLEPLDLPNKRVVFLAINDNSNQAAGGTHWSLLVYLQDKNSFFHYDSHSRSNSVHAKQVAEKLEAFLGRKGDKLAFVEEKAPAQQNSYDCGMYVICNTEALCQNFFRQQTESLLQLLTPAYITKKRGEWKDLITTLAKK
SENP8 block-2 – human SENP8 protease inhibitors, primary screen, biochemical, fluorescence, Nedd8 protein substrate, uHTS | Sentrin-specific protease 8 (Homo sapiens), Q96LD8 | recombinant SENP8 | inhibition, % at 20 µM | 360,000 tested, 0.64% active | AID 602440, 2012; in the data active means inhibition mostly above about 40%, no sharp cut-off; inactive means mostly below about 27%
SENP7 inh – SENP7 protease inhibitors, primary screen, biochemical, luminescence, uHTS; inhibition, % at 5 µM; Sentrin-specific protease 7 (Homo sapiens), Q9BQF6; 330,000 tested, 1.5% active; recombinant SENP7, Z-RLRGG-aminoluciferin luminescence, 40 min;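 active means inhibition above about 50% at the single test dose, limit read from the data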;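 further: plate controls were DMSO with enzyme for no effect and no enzyme buffer wells for full effect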
HSP90 inh – HSP90 inhibitors, primary screen, cell lysate, luminescence; Heat shock protein HSP 90 (rabbit reticulocyte lysate; luciferase refolding); Rabbit reticulocyte lysate, luciferase refolding luminescence, 3 h; inhibition, % at 5.6 µM; 290,000 tested, 0.91% active; AID 1789, 2009;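 active means inhibition above the screen-wide mean plus 3 SD, computed separately per campaign, cut at about 16% in these data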;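 further: 0% = DMSO wells and 100% = 60 µM geldanamycin wells; inhibitors lower the luminescence because luciferase stays unfolded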
LGR2 antag – inhibitors of bursicon-induced LGR2 CRE-luciferase signal, primary screen, cell-based, HEK293, CRE-luciferase reporter, bursicon stimulation. Drosophila bursicon receptor LGR2 (rickets). bursicon-stimulated, 4 h. inhibition, % at 9.99 µM. 380,000 tested, 0.35% active;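 active means drop in luminescence signal, shown as inhibition above about 50% in the replicate tests, limit read from the data, passing the limit was not always enough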;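 further: agonist challenge used bursicon conditioned medium at about half maximal strength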
SENP8 confirm – SENP8 protease inhibitors, retest, confirmation, biochemical, luminescence, single concentration | inhibition, % at 12.5 µM | shares compounds with SENP7 inh | 6,200 tested, 40% active | Recombinant SENP8, Z-RLRGG-aminoluciferin luminescence, 60 min;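 active means mean inhibition across replicates above about 50%, limit read from the data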
SENP6 conf – SENP6 protease inhibitors, confirmation, biochemical, luminescence, single concentration. inhibition, % at 12.5 µM. 6,200 tested, 58% active. recombinant SENP6, Z-RLRGG-aminoluciferin luminescence. shares compounds with SENP7 inh. AID 488915, 2010
SENP7 conf – SENP7 protease inhibitors, retest, confirmation, biochemical, luminescence, single concentration. shares compounds with SENP7 inh. recombinant SENP7, Z-RLRGG-aminoluciferin luminescence, 40 min. inhibition, % at 12.5 µM. 6,200 tested, 69% active
Casp3 select – caspase-3 protease inhibitors, confirmation, selectivity assay for SENP inhibitor project, biochemical, single concentration. shares compounds with SENP7 inh. purified caspase-3, Z-DEVD-aminoluciferin luminescence, 60 min. inhibition, % at 12.5 µM. 6,200 tested, 60% active. AID 488918, 2010;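 active means mean inhibition above about 50%, limit read from the data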;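 further: plate controls were enzyme with DMSO for no effect and wells without caspase-3 for full effect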
Target sequence (P42574 28-227 limits assumed): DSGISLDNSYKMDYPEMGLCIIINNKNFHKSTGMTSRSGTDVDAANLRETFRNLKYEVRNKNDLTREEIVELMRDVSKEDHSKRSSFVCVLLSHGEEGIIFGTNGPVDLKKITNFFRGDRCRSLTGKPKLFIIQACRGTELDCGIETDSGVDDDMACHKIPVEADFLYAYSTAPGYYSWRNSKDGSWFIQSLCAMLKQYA
Luc interf – interferes with luciferase luminescence in SENP counter-screen; 6,200 tested, 39% active; shares compounds with SENP7 inh; AID 488919; Pre-incubated SENP8/Z-RLRGG-aminoluciferin, luciferase luminescence interference; inhibition, % at 12.5 µM;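 active means mean inhibition above about 50% when retested at one dose, limit read from the data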;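 further: plate controls were DMSO wells with completed reaction for no effect and substrate without enzyme for full effect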
An asterisk follows results filed as active; nt = not tested or not shown. Rows were chosen to be rich in hits. Some 2.3% of all compounds tested hit in one or more screens of this group.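 How the source made its calls, unless noted: active means mean inhibition above about 50% in the one-dose retest (limit read from the data); inactive means the rest.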

SMILES	SENP6 block	SENP8 block-1	SENP8 block-2	SENP7 inh	HSP90 inh	LGR2 antag	SENP8 confirm	SENP6 conf	SENP7 conf	Casp3 select	Luc interf
CS(=O)(=O)Nc1ccc2c(c1)[C@H]1C[C@@H](CC(=O)NCc3ccncc3)O[C@@H](CO)[C@H]1O2	nt	nt	nt	nt	nt	9.6	nt	nt	nt	nt	nt
Cc1cccc2c1-c1sc(C(=O)Nc3nccs3)cc1CO2	39.5	-1.2	-399.4	66.9*	0.2	-40.2	7.6	11.9	20.4	13.0	9.6
Cc1ccnc(NC(=O)c2oc3ccccc3c2C)c1	81.0*	72.1*	9.0	85.3*	nt	33.1	52.0*	84.8*	80.8*	58.0*	43.8
Cc1cccc(NC(=O)c2ccc(C(=O)c3ccccc3)cc2)n1	39.9	12.9	20.7	41.0	nt	-103.7	nt	nt	nt	nt	nt
Cc1ccc(-c2cnn(-c3cccc([N+](=O)[O-])c3)c2N)cc1	51.9*	19.9	11.3	53.1*	-5.0	nt	27.5	27.6	71.4*	37.8	2.0
Cc1ccc(-c2cnn(-c3ccccc3)c2N)cc1	90.8*	88.6*	12.1	95.3*	14.0	-33.4	93.0*	93.6*	100.6*	94.7*	62.4*
CC(=O)N[C@H]1CC[C@@H](CCNC(=O)C2CC2)O[C@H]1CO	nt	nt	nt	nt	nt	4.0	nt	nt	nt	nt	nt
C[C@@H]1CN([C@@H](C)CO)C(=O)c2c(c3ccccc3n2C)-c2ccccc2CO[C@H]1CN(C)Cc1ccc2c(c1)OCO2	nt	nt	nt	nt	nt	-3.7	nt	nt	nt	nt	nt
Oc1[nH]c2ccccc2c1N=Nc1ccccc1Cl	nt	nt	21.7	nt	nt	-67.2	nt	nt	nt	nt	nt
O=C(O)c1ccc(N/N=C/c2ccc(-c3cc(Cl)ccc3Cl)o2)cc1	76.2*	53.4*	-451.9	-5.3	14.6	-69.3	-4.4	84.6*	86.5*	2.3	29.1
CCC(=O)Nc1nc2ccc(S(C)(=O)=O)cc2s1	-16.3	2.9	12.8	-6.0	-3.9	nt	nt	nt	nt	nt	nt
CC(C)c1ccc2nc(NC(=O)C3CC3)sc2c1	-1.7	-21.1	2.3	10.9	-3.3	-112.9	nt	nt	nt	nt	nt
C[C@@H]1CN([C@H](C)CO)C(=O)Cc2cc(N(C)C)ccc2O[C@H]1CN(C)S(=O)(=O)c1ccccc1	nt	nt	nt	nt	nt	-2.9	nt	nt	nt	nt	nt
CCCN(C)C[C@@H]1Oc2ncc(-c3cccnc3)cc2C(=O)N([C@@H](C)CO)C[C@@H]1C	nt	nt	nt	nt	nt	15.7	nt	nt	nt	nt	nt
CC(=O)c1cc2ccc(O)cc2oc1=O	13.6	4.2	-422.3	18.4	4.3	-1.8	nt	nt	nt	nt	nt
COc1ccc(-c2nc3ccc([N+](=O)[O-])cc3[nH]2)cc1	nt	nt	13.4	nt	8.3	nt	nt	nt	nt	nt	nt
COC(=O)c1ccc(Cn2cc([N+](=O)[O-])cn2)cc1	-8.5	-3.8	2.5	7.5	2.3	-4.3	nt	nt	nt	nt	nt
CSCc1ccc(C(=O)Nc2ccc(C(N)=O)cc2)cc1	82.4*	73.6*	2.9	86.2*	3.7	-61.9	-10.6	-3.0	13.5	54.7*	4.5
COc1ccc(Cn2c(C3CC3)nc3ccc(NC(C)=O)cc3c2=O)cc1	72.6*	46.1	-15.4	67.2*	-1.6	nt	70.2*	68.4*	89.8*	73.3*	41.9
Nc1cnc(Br)cc1Br	-20.5	-4.8	21.8	0.2	-3.8	18.4	nt	nt	nt	nt	nt
COc1cccc(C(=O)/C=C2\Sc3ccccc3N2C)c1	10.0	59.8*	-400.6	49.9	0.5	-5.5	-6.5	73.3*	92.6*	73.3*	19.3
O=C(Nc1ccccc1)[C@@H]1[C@@H](CO)[C@@H]2Cn3c(cccc3=O)[C@@H]2N1CC1CC1	nt	nt	nt	nt	nt	-6.9	nt	nt	nt	nt	nt
O=C(Nc1cccc(-c2ccc(N3CCCCC3)nn2)c1)c1ccco1	76.0*	53.7*	-10.9	73.1*	nt	-1.6	77.1*	73.8*	90.8*	74.7*	72.5*
COc1ccc(/C(N)=N/OC(=O)CSc2ccccc2)cc1	76.6*	42.0	13.1	63.0*	3.8	nt	56.7*	65.1*	86.7*	nt	40.6
N#Cc1ccc(-c2ccc3c(c2)[C@@H]2[C@@H](CCN2C(=O)C2CCC2)[C@H](CO)N3)cc1	nt	nt	nt	nt	nt	-3.3	nt	nt	nt	nt	nt
SMILES	SENP6 block	SENP8 block-1	SENP8 block-2	SENP7 inh	HSP90 inh	LGR2 antag	SENP8 confirm	SENP6 conf	SENP7 conf	Casp3 select	Luc interf
COc1ccc(/C=C/c2cc(C(=O)O)c3ccccc3n2)cc1	-3.5	68.7*	-437.7	54.6*	1.7	6.9	-23.8	-2.9	2.4	-3.2	7.0
C[C@H](CO)N1C[C@H](C)[C@H](CN(C)Cc2ccccc2C(F)(F)F)OCc2cn(nn2)CCCC1=O	nt	nt	nt	nt	nt	2.3	nt	nt	nt	nt	nt
COc1cc(N/N=C/c2ccccc2O)ncn1	74.5*	1.2	-19.1	71.0*	4.0	-37.1	63.1*	63.1*	88.9*	74.6*	59.4*
CC(C)(C)NC(=O)N1CCn2cccc2C1c1ccccc1F (stereo not drawn)	-23.6	3.6	-1.0	96.5*	-9.5	-6.2	1.4	7.9	7.6	8.0	6.3
COc1ccc(/C=N/N2CCN(c3ccccc3)CC2)cc1Br	33.4	15.3	8.4	58.2*	-4.0	5.0	-15.3	-6.7	-2.7	5.8	-5.8
c1ccc(Nc2nnc(-c3cccnc3)s2)cc1	80.4*	72.4*	-308.0	86.9*	14.7	-43.1	8.8	14.3	12.8	26.7	28.6
CN=c1scc(C)n1/N=C/c1ccc(O)cc1O	77.9*	76.5*	-33.3	77.5*	7.6	nt	90.3*	88.3*	99.1*	88.0*	85.6*
O=C(NC(=O)c1ccccc1O)c1ccc(C(F)(F)F)cc1	76.3*	71.2*	29.9	77.6*	-0.1	nt	76.5*	74.9*	84.2*	84.3*	8.2
